# Among all 69,000 compounds or so, about 8,600 (12%) showed an effect of 50% or more. The sample as a whole holds a higher share of strong results than the screen did.
# System: Plasmodium berghei
# Assay: Screen against P. berghei liver stage (PbLuc), transformed with Luciferase, at 10uM
# Assay type: functional, HepG2
# Settings: tested at 10 uM
row,SMILES,INHIBITION
1,O=C(Cn1c(=O)n(Cc2ccco2)c2ncccc21)NC1CCCCC1,53.5%
2,CCN(C)c1ncnc2c1CCN(C(=O)N(C)C)CC2,-64.7%
3,CN1CCN(C(=O)CCCc2ccccc2)CC(O)(Cn2cccn2)C1 (stereo not drawn),26.65%
4,CN1CCO[C@@H]2CN(C(=O)COc3cccc(Cl)c3)C[C@@H]2C1,34.9%
5,CCCc1ccc(OC23CCCN(CC2)C3)c(OC)c1 (stereo not drawn),14.9%
6,Cc1oc(-c2cccc(F)c2F)nc1CN(CCO)C(C)C,13.6%
7,CCc1cccc(OC2CN(C(=O)[C@@H](N)CCSC)C2)c1,23.9%
8,Cc1cc(NC(=O)N(Cc2ccc(C#N)cc2)C(C)C)no1,6.33%
9,O=C(NCCOc1ccccc1)Nc1cc(C(F)(F)F)c[nH]c1=O,9.895%
10,O=C(C1CCCCC1)N1CCCC2(CCN(c3cnccn3)CC2)C1,-2.35%
11,Cc1noc(C)c1CC(=O)NCC(CC(C)C)N1CCOCC1 (stereo not drawn),62.8%
12,CC(=O)c1c(C)nn(CC(=O)N2Cc3cnc(CC(C)C)nc3C2)c1C,27.9%
13,Cn1nccc1CNC(=O)CCn1nc(C(F)(F)F)cc1C1CC1,-49.3%
14,CCc1nc(C2CCCN(C(=O)C(C)(C)NS(C)(=O)=O)C2)no1 (stereo not drawn),3.73%
15,Clc1ccc(C2(CNC3=NCCN3)CCCCC2)cc1,74%
16,CCCOc1ccc(CCC(=O)Nc2nonc2C)cc1,-11.3%
17,CC1=Nc2c(c(=O)[nH]n2C2CCOCC2)C(c2cccc(O)c2)S1 (stereo not drawn),0.29%
18,CCn1ccnc1CN1CCCN(C(=O)c2cc(C)nn2CC)CC1,32.3665%
19,CCn1cc(NC(=O)C2CCN(Cc3nc(C)c(C)s3)CC2)cn1,55.6%
20,Cc1cccc2nc(CN3CCC(N4CCN(C)C4=O)CC3)cn12,-54.1%
21,Cc1cc(C)n(CC(C)Nc2nc(-c3ccncc3)nc3c2CNC3)n1 (stereo not drawn),49.2%

row,SMILES,INHIBITION
1,Cc1cccc(C(=O)N2CC[C@H]3C[C@@H](C)O[C@@H]3C2)n1,7.31%
2,Cc1ccc(NCc2ccc(C#N)cc2)cc1-n1cnnn1,14.3%
3,CCn1cc(CN2CCCN(C(=O)c3cccc(C#N)c3)CC2)cn1,-73.1%
4,CC(C)CN1C[C@@H]2C[C@H](C(=O)Nc3cccnc3)[C@H](C1)O2,2.27%
5,CCN(Cc1ccc(F)cc1Cl)C1CCS(=O)(=O)C1 (stereo not drawn),21.6%
6,CC(=O)N1CCC(NC(=O)CN2CCCc3c(F)ccc(C)c32)CC1,9.16%
7,CCc1nc(C2CCCN2CCCS(N)(=O)=O)no1 (stereo not drawn),31.9%
8,O=C(CCO)N1CCC2(CCc3ccc(-c4ccoc4)cc32)CC1,0.923%
9,Cn1cc(N2CC3(CCN(Cc4ccsc4)CC3)OCC2=O)cn1,54.4%
10,CN1CCC(Cc2cc(Nc3ccccn3)ncn2)CC1,-14.1%
11,O=C(c1ccc(-n2cnnc2)cc1Cl)N1CCCC2(CCNC2)C1 (stereo not drawn),35.1%
12,O=C(NCCN1CCCCC1=O)C1CCC(=O)N(C2CCCC2)C1 (stereo not drawn),55.6%
13,NC(=O)COc1cccc(Cn2cc(Br)cn2)c1,27%
14,Cc1nc(C2CCCN(C(=O)c3cc(C(C)(C)C)on3)C2)no1 (stereo not drawn),-21.8%
15,Cc1ccc(S(=O)(=O)N2CCc3ccc(F)cc32)cc1C(=O)O,-3.2%
16,Nc1cc(-c2c[nH]nc2C2CCN(C(=O)C3CCCC3)C2)ccn1 (stereo not drawn),31.75%
17,Cc1cnn(CC2CN(CC(=O)N(C)Cc3cccs3)CCO2)c1 (stereo not drawn),35.3%
18,CN1CCN(C)C(CNc2c(C#N)cnc3ccc(Cl)cc23)C1 (stereo not drawn),7.18%
19,CN(C)c1cc(CNC(=O)C2COc3ccccc3O2)ccn1 (stereo not drawn),2.45%
20,CSc1nccc(N2CCC3(CCCN(Cc4ccc(F)cc4)C3)C2)n1 (stereo not drawn),85.2%
21,Cc1cc(CN(Cc2ccccc2)CC(O)c2cccs2)on1 (stereo not drawn),30.3%

row,SMILES,INHIBITION
1,Cc1nccn1C1CCCN(C(=O)c2ccc3nncn3c2)C1 (stereo not drawn),40.2%
2,NC(=O)C1(CNC(=O)CCc2ccc(Cl)s2)CCOCC1,13.8%
3,CNc1snc(C)c1C(=O)N1CCC(Nc2ccc(C)nn2)CC1,1.15%
4,CCC[C@H]1CN(S(=O)(=O)c2ccc(CC)s2)C[C@@H]1N,52.2%
5,CCc1ccc(CN2CCC(c3ccccc3C(=O)O)C2)nc1 (stereo not drawn),-8.66%
6,CN(CCN1CCOC1=O)CC(=O)Nc1ccc(Cl)c(Cl)c1,37.8%
7,O=C(C1CCCc2[nH]ncc21)N1CCCC1 (stereo not drawn),17.4%
8,COCCN1CCN(C(C)c2nc(C3CC3)no2)CC1 (stereo not drawn),28.6%
9,CN1CCN(c2cnn(CCn3cccn3)c(=O)c2)CC1,57.3%
10,Cc1cc(-c2cccc3c2CCNC3)cnc1-n1cnnc1,26.4%
11,O=C(C1CCCC1)N1CCC(C(O)c2ccc(F)cc2)CC1 (stereo not drawn),31.7%
12,CC(C)Oc1ccc(C(=O)NCc2ccc3c(c2)CCCN3C)cn1,29.2%
13,Cc1ncnc2c1CCN(C(=O)Cc1cccc(F)c1)CC2,36.4%
14,COCCC(=O)N1C[C@H]2CN(Cc3cccc(C)c3)C(=O)[C@H]2C1,14.9%
15,Cc1cc(C)n(C2CCCN(C(=O)CCOc3cccc(F)c3)C2)n1 (stereo not drawn),-25.9%
16,O=C(COc1ccccc1)NS(=O)(=O)Cc1ccccc1,11.8%
17,CCNc1ncc(CN(CCN(C)C)Cc2ccc(C)s2)cn1,35%
18,CC(C)(C)c1nccc(C2(c3ccccc3Cl)CCNCC2)n1,72.8%
19,CN(C)Cc1nc(C2(NC(=O)Nc3ccccc3)CCCC2)no1,-20.1%
20,Cc1nc(CN(C)C2CCN(CC3CCCCC3)C2)no1 (stereo not drawn),63.4%
21,Cc1nc(CNC(=O)NCC2(C)CCCc3ccccc32)no1 (stereo not drawn),-21.9%

# From ChEMBL document CHEMBL4513216, “Probing the Open Global Health Chemical Diversity Library for Multistage-Active Starting Points for Next-Generation Antimalarials” (ACS Infect Dis, 2020)
